In general, inhibition refers to the drop in the measured response relative to a control, in per cent.

In all, about 89,000 compounds went through this assay and about 440 (0.49%) were called active. The sample as a whole holds a higher share of actives than the screen did. A number with no mark means an inactive call.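 How the source made its calls: active means inhibition above the mean inhibition across all screened compounds plus 3 SD (cut at about 11% in these data); inactive means the rest.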

For the test, the target named is RNA-editing ligase 1, mitochondrial (Trypanosoma brucei brucei) (UniProt P86926). In words: TbREL1 RNA ligase inhibitors, primary screen, biochemical, FRET fluorescence (AID 1117264).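 Further: 0% = plate median of test wells and 100% = NSC42067 control.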 Particulars: TbREL1 RNA ligation, at 9.66 µM, active compounds read high.
Chain of RNA-editing ligase 1, mitochondrial (Trypanosoma brucei brucei) (P86926 whole entry, looked up): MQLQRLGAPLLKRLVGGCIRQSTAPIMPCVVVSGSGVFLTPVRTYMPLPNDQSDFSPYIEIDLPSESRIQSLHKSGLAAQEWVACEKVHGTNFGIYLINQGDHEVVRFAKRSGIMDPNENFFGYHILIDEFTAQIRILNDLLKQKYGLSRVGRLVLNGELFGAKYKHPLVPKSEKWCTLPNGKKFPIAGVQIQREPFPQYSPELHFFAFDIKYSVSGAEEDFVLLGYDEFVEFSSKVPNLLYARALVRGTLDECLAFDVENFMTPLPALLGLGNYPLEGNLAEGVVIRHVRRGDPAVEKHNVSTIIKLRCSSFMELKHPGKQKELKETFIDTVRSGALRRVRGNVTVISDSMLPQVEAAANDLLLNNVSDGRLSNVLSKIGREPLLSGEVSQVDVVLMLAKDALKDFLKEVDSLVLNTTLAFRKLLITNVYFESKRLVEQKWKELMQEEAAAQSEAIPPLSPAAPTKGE
With `CCCC[C@@H]1CN=C(N)N1CCCC`, the inhibition was 8.04%. For the compound `Cc1nc(C)c(C(=O)Nc2cccc(C)c2C)o1`, the inhibition is -2.18%. The figure for `O=C(CCCCCN1C(=O)C2C3C=CC(C3)C2C1=O)Nc1ccccn1` (centres undefined) is -1.93%; for `Cc1ccc(S(=O)(=O)N(C)C)cc1NC(=O)COC(=O)c1c(C)noc1C` it is -2.07%; for `COc1cc(/C=C/C(=O)n2cnc3ccccc32)cc(OC)c1OC` it is 12% (active). With `Cc1ccc(C(=O)Cc2nnc(C)s2)cc1`, the inhibition was -0.4%. The figure for `Cc1cccc(NC(=S)N2CCCC(c3nc4ccccc4[nH]3)C2)c1` (centres undefined) is -6.41%; for `Cc1cc(NS(=O)(=O)c2ccc(NC(=O)CSc3nnc(SCc4ccc(F)cc4)s3)cc2)nc(C)n1` it is 1.56%. In the case of `Cc1ccc(C(=O)NCC(=O)NCc2cc(=O)n(C)c(=O)n2C)cc1`, the inhibition is 1.66%.

For `CCOC(=O)C1=C(CC)Nc2ccccc2N=C1N`, the inhibition is 3.99%. Take `COc1ccc(Br)c(Cn2c(C)c(C(=O)NCc3cccs3)sc2=O)c1`: the inhibition is 2.25%.

With `CN1CCC(=NNC(=O)c2ccc(N(Cc3ccc(Cl)cc3)S(C)(=O)=O)cc2)CC1`, the inhibition is 0.47%. As for `O=C(Nc1n[nH]c(C(F)(F)F)n1)c1cccs1`, the figure is 0.59%. The figure for `O=C1CCC/C=C\C[C@@H](CC(=O)N(CCO)Cc2ccccc2)C(=O)NCCO1` is 3.07%; for `Cc1c(S(=O)(=O)NC(C)c2ccccc2)c(=O)n(C)c(=O)n1C` (centres undefined) it is 0.77%; for `CCN(C(=O)CSc1nnc(-c2ccc(OC(F)F)cc2)n1N)C1CCS(=O)(=O)C1` (centres undefined) it is -0.55%.

Consider `Cc1cccc(N2CCN(C(c3ccccc3)c3nnnn3CC3CCCO3)CC2)c1C` (centres undefined), for which the inhibition is -2.64%.

`CC(=O)Nc1ccc(NC(=O)[C@@H](NC(=O)c2cccc(C)c2)C(C)C)cc1`: the inhibition is 1.63%. As for `CC(=O)O[C@@]1(C(C)=O)CCC2[C@H]3C=C(C)C4=CC(=O)CC[C@@]4(C)C3CC[C@]21C` (some centres undefined), the figure is 2.86%; as for `O=C1CC(N2CCN(C(c3ccccc3)c3ccccc3)CC2)C(=O)N1` (centres undefined), 4.81%.

As to `N#Cc1ccc(C2N=C(c3ccccc3)NO2)cc1` (centres undefined), the inhibition was 9.48%. On to `CCC(C(=O)OC)n1cnc2scc(-c3ccc(C)cc3)c2c1=O` (centres undefined), for which the inhibition is 2.37%. The figure for `Cc1cc(NC(=O)CN2C(=O)NC(C)(CCc3ccccc3)C2=O)no1` (centres undefined) is 0.2%; for `CC1CCCCN1C(=O)Cn1c(=O)oc2cc(S(=O)(=O)N3CCCCC3)ccc21` (centres undefined) it is -1.44%; for `COc1cccc(CNC(=O)C2CCCN(c3ncnc4c3nc3n4CCCCC3)C2)c1` (centres undefined) it is 0.12%.

On to `COc1cc(/C=C/C(=O)OCC(=O)NC2CC2)cc(OC)c1OC`, for which the inhibition was 8.18%. As for `COC(=O)[C@@]12CCCCC3=C1N(CCC3)C(=O)[C@H]2CC(=O)NCc1cccc2ccccc12`, the figure is -3.03%. As for `Cc1ccccc1NC(=S)N(CCCN1CCOCC1)Cc1cccs1`, the figure is -3.36%; as for `CC1CCCCC12NC(=O)N(CC(=O)N1CCN(c3ccccc3)CC1)C2=O` (centres undefined), -1.93%; as for `O=C(NNC1CC(=O)N(c2cccc(Cl)c2)C1=O)c1cccnc1` (centres undefined), 0.41%.

For `CNc1nc(Nc2ccc(C)c(Cl)c2)nc(N)c1[N+](=O)[O-]`, the inhibition is 13.4% (active). As for `CC1=C(C(=O)N(C)C)C(c2ccccc2OC(F)F)NC(=O)N1` (centres undefined), the figure is -1.25%. As for `CC(C)(C)C1C/C(=C/c2ccco2)C(=O)/C(=C/c2ccco2)C1` (centres undefined), the figure is 32.6% (active); as for `CC(C)(C)OC(=O)c1c(N)n(CCCN2CCCC2=O)c2nc3ccccc3nc12`, -0.01%; as for `COc1ccc(N2C(=O)CC(SC(C)C)C2=O)cc1` (centres undefined), -3.91%.

Turning to `COC(=O)c1cc(S(=O)(=O)N2CCN(C(=O)C3CCCO3)CC2)cn1C` (centres undefined), the inhibition is 0.88%. As for `COc1cc(-c2nnc(NC(=O)C3=COCCO3)o2)cc(OC)c1OC`, the figure is 1.27%. Take `Cc1cccc(NC(=S)NC23CN4CN(CN(C4)C2)C3)c1`: the inhibition was -3.73%. On to `O=C(NC1CCC(O)CC1)c1ccccc1OCc1ccc(F)cc1` (centres undefined), for which the inhibition is -4.15%. The figure for `CCOC(=O)C1C(c2ccc(O)cc2)NC(=O)NC1(O)C(F)(F)F` (centres undefined) is -0.27%; for `CC1(C)Cc2c(sc(NC(=O)C(=O)N3CCOCC3)c2C#N)CO1` it is -1.21%; for `CC(=O)c1c(C)oc2ccc(NS(=O)(=O)c3ccc(C(=O)O)cc3)cc12` it is 2.43%. As for `CCCOc1cccc(C(=O)Nc2ccccc2C(=O)N2CCN(C)CC2)c1`, the figure is 0.64%; as for `CC1(C)CC(N2CCN(C(c3ccccc3)c3ccccc3)CC2)=CC(=[N+]2CCCCC2)C1`, 20.5% (active); as for `Fc1cc(Br)ccc1NC(=S)Nc1cccnc1`, -1.64%. As for `COC(=O)CN1C(=O)[C@H]2[C@@H](/C=C/c3ccccc3)N3C(=O)CN(CC4CC4)C(=O)[C@@]3(Cc3ccccc3)[C@H]2C1=O`, the figure is -1.86%; as for `CC(C)C[C@@H](CO)N1CCN(Cc2ccc(O)cc2)CCC1=O`, -1.07%; as for `COc1cccc(CNC(=O)COC(=O)CN2C(=O)NC3(CCCCC3C)C2=O)c1` (centres undefined), 1.52%.

On to `Cc1nc(Cl)c(C#N)c2c1CCCC2`, for which the inhibition is 8.75%.

For the origin of these results see PubChem BioAssay AID1117264 (The Scripps Research Institute Molecular Screening Center, 2014).
